Experimental data taken from PubChem BioAssay (NCI).
Compounds without any hit were thinned out: in the full panel of roughly 83,000, 20% have a hit.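 Plates (96-well) were seeded with cells, treated with compound at one concentration, and incubated for 48 hours before percent growth was determined.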 Values without a mark were called inactive. Calls of active or inactive are those of the source. How the source made its calls: active means growth percent below 10; inactive means the rest.

Experiments:
Experiment in all cases: NCI-60 one-dose screen, 48 h (100 = growth as untreated, 0 = no growth, -100 = all killed)
Conditions in all cases: 10 µM unless noted
NCI-H23 lung = system: NCI-H23 lung
NCI-H226 lung = system: NCI-H226 lung
NCI-H322M lung = system: NCI-H322M lung
HOP-62 NSCLC = system: HOP-62 NSCLC
NCI-H460 lung = system: NCI-H460 lung
HOP-92 NSCLC = system: HOP-92 NSCLC
NCI-H522 lung = system: NCI-H522 lung
A549/ATCC NSCLC = system: A549/ATCC NSCLC
786-0 renal = system: 786-0 renal
COLO 205 colon = system: COLO 205 colon
DU-145 prostate = system: DU-145 prostate
K-562 leukemia = system: K-562 leukemia
MALME-3M melanoma = system: MALME-3M melanoma
MDA-MB-231 breast = system: MDA-MB-231 breast
RXF 393 renal = system: RXF 393 renal
SF-268 CNS = system: SF-268 CNS
SF-295 CNS = system: SF-295 CNS
SF-539 CNS = system: SF-539 CNS
UACC-257 melanoma = system: UACC-257 melanoma
M14 melanoma = system: M14 melanoma

Row | Compound | growth (NCI-H23 lung) | growth (NCI-H226 lung) | growth (NCI-H322M lung) | growth (HOP-62 NSCLC) | growth (NCI-H460 lung) | growth (HOP-92 NSCLC) | growth (NCI-H522 lung) | growth (A549/ATCC NSCLC) | growth (786-0 renal) | growth (COLO 205 colon) | growth (DU-145 prostate) | growth (K-562 leukemia) | growth (MALME-3M melanoma) | growth (MDA-MB-231 breast) | growth (RXF 393 renal) | growth (SF-268 CNS) | growth (SF-295 CNS) | growth (SF-539 CNS) | growth (UACC-257 melanoma) | growth (M14 melanoma)
1 | N#C/C(=C\c1ccc2c(c1)OCO2)c1ccccc1 | 84% | 90.9% | 95.1% | 67.3% | 68.3% | 64.5% | 52% | 71.9% | 95.5% | 66.5% | 106% | 21.4% | 80.7% | 66.8% | 83.6% | 86.4% | 71.3% | 80% | 85.8% | 59%
2 | Nc1c(O)c(S(=O)(=O)O)c(O)c2c1C(=O)c1ccccc1C2=O | 21.5% | 41.2% | 39% | 42.6% | 8.34% (active) | 14.4% | 7.56% (active) | 19% | 59.6% | 6.29% (active) | 21.4% | 22.1% | -0.703% (active) | 42.3% | 75.3% | 45.9% | 12.8% | 61.6% | 1.57% (active) | 35%
3 | CCOc1ccc(C(=O)O)cc1 | 97.6% | 91.9% | 108% | 105% | 103% | 90.4% | 101% | 108% | 101% | 105% | 112% | 115% | 118% | 112% | 105% | 110% | 94.6% | 106% | 104% | 97.5%
4 | CCN(Cc1ccc(Cl)c(Cl)c1)c1ccc2nc(N)nc(N)c2c1C | -76.6% (active) | -62.2% (active) | -94.3% (active) | -74.2% (active) | -95.8% (active) | -90.9% (active) | -64.7% (active) | -55.9% (active) | -89.5% (active) | -96.1% (active) | -85.5% (active) | -83.9% (active) | -84% (active) | -84.9% (active) | -80.1% (active) | -70.1% (active) | -62.8% (active) | -97.8% (active) | -77.7% (active) | -70.1% (active)
5 | Oc1cccc(CNC2CCCCC2)c1 | 107% | 102% | 129% | 111% | 116% | 97.5% | 90.4% | 101% | 102% | 120% | 119% | 101% | 129% | 102% | 114% | 103% | 120% | 106% | 119% | 99.9%
6 | CC(=O)c1cccc(NS(=O)(=O)c2ccc(C)cc2)c1 | 83.9% | 91% | 103% | 89.9% | 102% | 74.4% | 64.4% | 100% | 89.5% | 117% | 95.1% | 27.4% | 96.9% | 83.7% | 96.3% | 89.3% | 87.6% | 74.6% | 86.6% | 60.6%
7 | O=[N+]([O-])c1ccc(-c2nc(N(CCO)CCO)c3ccccc3n2)o1 | -64.9% (active) | -24.7% (active) | -31% (active) | -20.7% (active) | -41.6% (active) | -44.8% (active) | -54% (active) | -0.496% (active) | -40.4% (active) | -87.1% (active) | -22.8% (active) | 4.2% (active) | -74.5% (active) | -6.61% (active) | -87.1% (active) | -16.2% (active) | -32.1% (active) | -48.9% (active) | -36.3% (active) | -90% (active)
8 | O=C1Nc2ccccc2/C1=C\c1ccccc1O | 82.6% | 93.2% | 80.5% | 87.9% | 98.7% | 46.6% | 61.6% | 114% | 98.8% | 124% | 88.6% | 73.1% | 78% | 83.6% | 106% | 89.7% | 96.6% | 88.7% | 94% | 85.6%
